Results from PubChem BioAssay (NCATS).
Inconclusive results are not listed. Unmarked numbers belong to inactive results. Active and inactive are the calls of the source. The call rests on the fitted dose curve; in most records, active means well fitted cell-killing curve with a large enough effect; inconclusive means small, poorly fitted or top-dose-only effect, or effect the other way; inactive means flat fitted curve, though single readings scatter.

system: OV90; test: Primary qHTS to identify gynecologic anti-cancer compounds using libraries of approved drugs and bioactive compounds (AID 1345084); conditions: Gynecologic cancer cell panel viability, ATPlite luminescence, 48 h; series mostly up to 57.5 µM; activity change, negative = cytotoxicity: at the top concentration; further: nearly all actives have a fitted effect of over 55% in size
Method in brief: (§1)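 Luminescence from the ATPlite ATP-monitoring reagent indicates viable cell number; lower signal means cytotoxicity. Cells received compound 16 h after seeding and were exposed for 48 h across five concentrations.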
On the % scale 0 is the no-effect control and ±100 the full control effect.

Compound	activity change, negative = cytotoxicity	Potency
CN(C)C(=N)N=C(N)N	6.2%	–
CC12CC3CC(C)(C1)CC(N)(C3)C2	1.9%	–
Clc1ccc2c(c1)C(N1CCNCC1)=Nc1ccccc1O2	–	inactive
CCOC(=O)Nc1ccc(NCc2ccc(F)cc2)nc1N	21.6%	–
NCCCCCC(=O)O	-0.37%	–
O=C(c1ccc(OCCN2CCCCC2)cc1)c1c(-c2ccc(O)cc2)sc2cc(O)ccc12	-10.3%	–
C[C@H]1c2cccc(O)c2C(O)=C2C(=O)[C@]3(O)C(O)=C(C(N)=O)C(=O)[C@@H](N(C)C)[C@@H]3[C@@H](O)[C@@H]21	26.5%	–
Cn1c(=O)c2c(ncn2C)n(C)c1=O	35.8%	–
CS(=O)(=O)Nc1ccc([N+](=O)[O-])cc1Oc1ccccc1	6.79%	–
Cn1cnc2c1c(=O)[nH]c(=O)n2C	-0.724%	–
CN(C)c1nc(N(C)C)nc(N(C)C)n1	12.1%	–
CC(C(=O)O)c1cccc(C(=O)c2ccccc2)c1 (stereo not given)	-14.2%	–
Clc1ccc(C(c2ccccc2Cl)C(Cl)Cl)cc1 (stereo not given)	-4.86%	–
Nc1ccn([C@H]2CC[C@@H](CO)O2)c(=O)n1	13.7%	–
NS(=O)(=O)c1cc2c(cc1Cl)NCNS2(=O)=O	7.29%	–
Nc1nc2c(ncn2COC(CO)CO)c(=O)[nH]1	-0.413%	–
NC(=O)NO	-6.53%	–
CC(C)NCC(O)COc1ccc(CCOCC2CC2)cc1 (stereo not given)	-26.5%	–
C[C@@H]1CC(=O)NN=C1c1ccc(NN=C(C#N)C#N)cc1	–	inactive
CS(=O)(=O)CCNCc1ccc(-c2ccc3ncnc(Nc4ccc(OCc5cccc(F)c5)c(Cl)c4)c3c2)o1	7.29%	–
COc1nc(C)nc(Cl)c1NC1=NCCN1	-8.94%	–
Cc1ccc(-c2cc(C(F)(F)F)nn2-c2ccc(S(N)(=O)=O)cc2)cc1	–	inactive
O=C1N(c2ccccc2)c2ccccc2C1(Cc1ccncc1)Cc1ccncc1	2.82%	–
CN1C(C(=O)Nc2ccccn2)=C(O)c2ccccc2S1(=O)=O	-4.16%	–
Cc1cnc(C(=O)NCCc2ccc(S(=O)(=O)NC(=O)NC3CCCCC3)cc2)cn1	9.52%	–
CCc1cccc2c3c([nH]c12)C(CC)(CC(=O)O)OCC3 (stereo not given)	-6.9%	–
O=C1Cc2cc(CCN3CCN(c4nsc5ccccc45)CC3)c(Cl)cc2N1	-17.8%	–
Cc1cn([C@H]2C=C[C@@H](CO)O2)c(=O)[nH]c1=O	3.25%	–
CC(C)(C)C(=O)Oc1ccc(S(=O)(=O)Nc2ccccc2C(=O)NCC(=O)O)cc1	-2.2%	–

system: PA-1; test: as above; conditions: Gynecologic cancer cell panel viability, ATPlite luminescence, 48 h; series mostly up to 57.5 µM; activity change, negative = cytotoxicity: at the top concentration
Method in brief: as §1

Compound	activity change, negative = cytotoxicity	Potency
CN(C)C(=N)N=C(N)N	-1.1%	–
CC12CC3CC(C)(C1)CC(N)(C3)C2	1.92%	–
Clc1ccc2c(c1)C(N1CCNCC1)=Nc1ccccc1O2	–	inactive
CCOC(=O)Nc1ccc(NCc2ccc(F)cc2)nc1N	9.82%	–
NCCCCCC(=O)O	1.33%	–
C[C@H]1c2cccc(O)c2C(O)=C2C(=O)[C@]3(O)C(O)=C(C(N)=O)C(=O)[C@@H](N(C)C)[C@@H]3[C@@H](O)[C@@H]21	7.67%	–
Cn1c(=O)c2c(ncn2C)n(C)c1=O	18.4%	–
CS(=O)(=O)Nc1ccc([N+](=O)[O-])cc1Oc1ccccc1	3.7%	–
Cn1cnc2c1c(=O)[nH]c(=O)n2C	-3.5%	–
CN(C)c1nc(N(C)C)nc(N(C)C)n1	-1.92%	–
CC(C(=O)O)c1cccc(C(=O)c2ccccc2)c1 (stereo not given)	4.05%	–
CCCNCC(O)COc1ccccc1C(=O)CCc1ccccc1 (stereo not given)	-15.6%	–
Clc1ccc(C(c2ccccc2Cl)C(Cl)Cl)cc1 (stereo not given)	-1.03%	–
Nc1ccn([C@H]2CC[C@@H](CO)O2)c(=O)n1	4.6%	–
NS(=O)(=O)c1cc2c(cc1Cl)NCNS2(=O)=O	7.41%	–
Nc1nc2c(ncn2COC(CO)CO)c(=O)[nH]1	-4.15%	–
NC(=O)NO	-4.56%	–
CC(C)NCC(O)COc1ccc(CCOCC2CC2)cc1 (stereo not given)	-1.58%	–
COc1ccc(CCN(C)CCCC(C#N)(c2ccc(OC)c(OC)c2)C(C)C)cc1OC (stereo not given)	-5.21%	–
C[C@@H]1CC(=O)NN=C1c1ccc(NN=C(C#N)C#N)cc1	–	inactive
CS(=O)(=O)CCNCc1ccc(-c2ccc3ncnc(Nc4ccc(OCc5cccc(F)c5)c(Cl)c4)c3c2)o1	–	inactive
COc1nc(C)nc(Cl)c1NC1=NCCN1	-0.35%	–
Cc1ccc(-c2cc(C(F)(F)F)nn2-c2ccc(S(N)(=O)=O)cc2)cc1	–	inactive
O=C1N(c2ccccc2)c2ccccc2C1(Cc1ccncc1)Cc1ccncc1	17.1%	–
CN1C(C(=O)Nc2ccccn2)=C(O)c2ccccc2S1(=O)=O	-2.06%	–
Cc1cnc(C(=O)NCCc2ccc(S(=O)(=O)NC(=O)NC3CCCCC3)cc2)cn1	-0.705%	–
CCc1cccc2c3c([nH]c12)C(CC)(CC(=O)O)OCC3 (stereo not given)	-1.03%	–
O=C1Cc2cc(CCN3CCN(c4nsc5ccccc45)CC3)c(Cl)cc2N1	–	inactive
Cc1cn([C@H]2C=C[C@@H](CO)O2)c(=O)[nH]c1=O	20%	–
CC(C)(C)C(=O)Oc1ccc(S(=O)(=O)Nc2ccccc2C(=O)NCC(=O)O)cc1	10.4%	–

system: SKOV3; test: as above; conditions: Gynecologic cancer cell panel viability, ATPlite luminescence, 48 h; series mostly up to 57.5 µM; activity change, negative = cytotoxicity: at the top concentration
Method in brief: as §1

Compound	activity change, negative = cytotoxicity	Potency
CN(C)C(=N)N=C(N)N	16.8%	–
CC12CC3CC(C)(C1)CC(N)(C3)C2	4.56%	–
Clc1ccc2c(c1)C(N1CCNCC1)=Nc1ccccc1O2	–	inactive
CCOC(=O)Nc1ccc(NCc2ccc(F)cc2)nc1N	-10.9%	–
NCCCCCC(=O)O	-2.12%	–
C[C@H]1c2cccc(O)c2C(O)=C2C(=O)[C@]3(O)C(O)=C(C(N)=O)C(=O)[C@@H](N(C)C)[C@@H]3[C@@H](O)[C@@H]21	18%	–
Cn1c(=O)c2c(ncn2C)n(C)c1=O	1.03%	–
CS(=O)(=O)Nc1ccc([N+](=O)[O-])cc1Oc1ccccc1	7.23%	–
Cn1cnc2c1c(=O)[nH]c(=O)n2C	8.76%	–
O=c1c(O)c(-c2ccc(O)c(O)c2)oc2cc(O)cc(O)c12	-6.67%	–
Clc1ccc(C(c2ccccc2Cl)C(Cl)Cl)cc1 (stereo not given)	-15.9%	–
Nc1ccn([C@H]2CC[C@@H](CO)O2)c(=O)n1	1.83%	–
NS(=O)(=O)c1cc2c(cc1Cl)NCNS2(=O)=O	13.4%	–
Nc1nc2c(ncn2COC(CO)CO)c(=O)[nH]1	14.3%	–
NC(=O)NO	6.48%	–
CC(C)NCC(O)COc1ccc(CCOCC2CC2)cc1 (stereo not given)	0%	–
COc1ccc(CCN(C)CCCC(C#N)(c2ccc(OC)c(OC)c2)C(C)C)cc1OC (stereo not given)	-11.1%	–
C[C@@H]1CC(=O)NN=C1c1ccc(NN=C(C#N)C#N)cc1	–	inactive
CS(=O)(=O)CCNCc1ccc(-c2ccc3ncnc(Nc4ccc(OCc5cccc(F)c5)c(Cl)c4)c3c2)o1	-38.5%	–
COc1nc(C)nc(Cl)c1NC1=NCCN1	9.51%	–
Cc1ccc(-c2cc(C(F)(F)F)nn2-c2ccc(S(N)(=O)=O)cc2)cc1	–	inactive
O=C1N(c2ccccc2)c2ccccc2C1(Cc1ccncc1)Cc1ccncc1	11.8%	–
Cc1cnc(C(=O)NCCc2ccc(S(=O)(=O)NC(=O)NC3CCCCC3)cc2)cn1	0%	–
CCc1cccc2c3c([nH]c12)C(CC)(CC(=O)O)OCC3 (stereo not given)	-5.87%	–
O=C1Cc2cc(CCN3CCN(c4nsc5ccccc45)CC3)c(Cl)cc2N1	-1.76%	–
Cc1cn([C@H]2C=C[C@@H](CO)O2)c(=O)[nH]c1=O	0.293%	–
